± gives the standard deviation of the averaged measurements.

The subject of this assay is SW480. The experiment in a line: TCF/Wnt firefly luciferase reporter signal relative to plate median (fraction of plate median); higher = higher Wnt reporter signal. The settings on record: 5 µM; treatment time 24 h; reporter: 7TFP. A digest of the protocol: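 Colorectal cancer cell lines stably carrying lentiviral TCF/Wnt firefly luciferase reporters (7TFP or TCF4/Wnt) were plated in 384-well plates and, 24 h later, given library compounds at a final 5 µM for 24 h. Firefly luciferase or CellTiterGlo luminescence was read on parallel plates with a Tecan F500 reader. Each well's signal was normalised to the plate median in webcellHTS2 (additive, without log transformation). Values are the mean of two independent replicates.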
In the case of `CC(=O)O[C@@H]1C[C@H]2C(C)(C)C(=O)C=C[C@]2(C)[C@H]2CC[C@@]3(C)[C@H](c4ccoc4)OC(=O)[C@H]4O[C@]43[C@@]21C`, the “TCF/Wnt firefly luciferase reporter signal” value amounted to 1.11 ± 0.028. As to `O=C(O)CCc1nc(-c2ccccc2)c(-c2ccccc2)o1`, the “TCF/Wnt firefly luciferase reporter signal” value stood at 0.952 ± 0.032.

As to `Oc1cc(O)c2c(c1)O[C@H](c1ccc(O)c(O)c1)[C@@H](O)C2`, the “TCF/Wnt firefly luciferase reporter signal” value was 1.15 ± 0.035. As for `C[n+]1c2cc(N)ccc2cc2ccc(N)cc21`, the “TCF/Wnt firefly luciferase reporter signal” value was 1.01 ± 0.08.

On to `CC1(C)C(=O)C=C[C@@]2(C)C1CC(=O)[C@@]1(C)C3=CC(=O)O[C@@H](c4ccoc4)[C@]3(C)CCC12` (stereo not given in full), for which the “TCF/Wnt firefly luciferase reporter signal” value was 0.956 ± 0.076. For `OCc1ccccc1O`, the “TCF/Wnt firefly luciferase reporter signal” value was 0.866 ± 0.042. Take `CN1CCc2c(c3ccccc3n2Cc2ccccc2)C1`: the “TCF/Wnt firefly luciferase reporter signal” value worked out at 0.961 ± 0.14. On to `CC1CCC(C(C)C)C(O)C1` (stereo not given), for which the “TCF/Wnt firefly luciferase reporter signal” value was found to be 1.01 ± 0.09.

`CC1CC2C3CCC4=CC(=O)C=CC4(C)C3(F)C(O)CC2(C)C1C(=O)CO` (stereo not given): the “TCF/Wnt firefly luciferase reporter signal” value was found to be 1.04 ± 0.057. Turning to `O=[N+]([O-])c1cccc2c(Br)[nH]nc12`, the “TCF/Wnt firefly luciferase reporter signal” value turned out to be 0.967 ± 0.13. Consider `O=c1c(-c2ccc(O)cc2)coc2cc(O)ccc12` [Daidzein (Biofocus)], for which the “TCF/Wnt firefly luciferase reporter signal” value turned out to be 0.976 ± 0.091. As for `CC[N+](C)(C)c1cccc(O)c1`, the figure is 0.915 ± 0.044. The value for `C[C@@H]1O[C@@H](OC[C@H]2O[C@@H](Oc3c(-c4ccc(O)c(O)c4)oc4cc(O)cc(O)c4c3=O)[C@H](O)[C@@H](O)[C@@H]2O)[C@H](O)[C@H](O)[C@H]1O` [RUTOSIDE  (rutin)] was 0.769 ± 0.53.

With `CCN(CC)CCOC(=O)C(Cc1cccc2ccccc12)CC1CCCO1` (stereo not given), the “TCF/Wnt firefly luciferase reporter signal” value turned out to be 1.22 ± 0.37.

Consider `COc1c(N2CCNC(C)C2)c(F)cc2c(=O)c(C(=O)O)cn(C3CC3)c12` (stereo not given), for which the “TCF/Wnt firefly luciferase reporter signal” value stood at 0.906 ± 0.041. As to `Cc1cc(C(C)(C)CC(C)(C)C)ccc1OCCOCC[N+](C)(C)Cc1ccccc1`, the “TCF/Wnt firefly luciferase reporter signal” value is 0.909 ± 0.028. Turning to `CN1CCN(CCCN2c3ccccc3Sc3ccc(C(F)(F)F)cc32)CC1`, the “TCF/Wnt firefly luciferase reporter signal” value was found to be 1.05 ± 0.14. Consider `COC1=C[C@@H](C)[C@@H]2C[C@H]3OC(=O)C[C@H]4C(C)=C(OC)C(=O)[C@H]([C@@]2(C)C1=O)[C@@]34C`, for which the “TCF/Wnt firefly luciferase reporter signal” value came out at 1. Take `CCOC(=O)N1CCC(=C2c3ccc(Cl)cc3CCc3cccnc32)CC1`: the “TCF/Wnt firefly luciferase reporter signal” value was found to be 0.94 ± 0.032. On to `CCCCCC1C(=O)CCC1CC(=O)O` (stereo not given), for which the “TCF/Wnt firefly luciferase reporter signal” value was 1.04 ± 0.058. Take `CNC[C@H](O)c1cccc(O)c1`: the “TCF/Wnt firefly luciferase reporter signal” value stood at 1.075 ± 0.0071. The value for `CN1CCC(OC(c2ccccc2)c2ccccc2)CC1` was 1.16 ± 0.092. Regarding `CC(=O)O[C@@H]1CC[C@@]2(C)C(C[C@@H](OC(C)=O)[C@@]3(C)C4=CC(=O)O[C@@H](c5ccoc5)[C@]4(C)CCC23)C1(C)C` (stereo partly drawn) [3alpha-ACETOXYDIHYDRODEOXYGEDUNIN], the “TCF/Wnt firefly luciferase reporter signal” value came out at 1.11 ± 0.028. Take `CC(=O)O[C@H]1C[C@@H](O)C(C)(C)[C@@H]2C[C@@H](OC(C)=O)[C@]3(C)[C@H](CC[C@@]4(C)[C@@H](c5ccoc5)OC(=O)[C@H]5O[C@@]534)[C@@]12C`: the “TCF/Wnt firefly luciferase reporter signal” value came out at 0.978 ± 0.011.

`CN1CCC(=C2c3ccccc3CC(=O)c3sccc32)CC1`: the “TCF/Wnt firefly luciferase reporter signal” value was determined as 0.934 ± 0.042.

Turning to `CC(C)=CCC1=C(O)C(=O)c2ccccc2C1=O`, the “TCF/Wnt firefly luciferase reporter signal” value amounted to 1.04 ± 0.064. For `C1CCC(C(CC2CCCCN2)C2CCCCC2)CC1` (stereo not given), the “TCF/Wnt firefly luciferase reporter signal” value is 1.03. For the molecule `NS(=O)(=O)c1cc(C(=O)O)c(NCc2ccco2)cc1Cl`, the “TCF/Wnt firefly luciferase reporter signal” value was determined as 1.13 ± 0.057. For `CC(O)(P(=O)(O)O)P(=O)(O)O`, the “TCF/Wnt firefly luciferase reporter signal” value came to 0.968 ± 0.06. The value for `CO[C@@]12[C@H](COC(N)=O)C3=C(C(=O)C(C)=C(N)C3=O)N1C[C@@H]1N[C@@H]12` was 0.843 ± 0.13. `C1CNCCN1`: the “TCF/Wnt firefly luciferase reporter signal” value came to 1.05 ± 0.042. Turning to `COc1cc2occ(-c3ccccc3)c(=O)c2c(OC)c1C`, the “TCF/Wnt firefly luciferase reporter signal” value is 1.12 ± 0.05. As for `CCSC(=N)N`, the figure is 0.963 ± 0.031. The value for `O=C1CC2(CCCC2)CC(=O)N1CCCCN1CCN(c2ncccn2)CC1` was 1.08 ± 0.021; that for `CC(=O)N(O)CCCCCNC(=O)CC(O)(CC(=O)NCCCCCN(O)C(C)=O)C(=O)O` [Arthrobactin] was 1.06 ± 0.028. In the case of `Nc1ccc(C(=O)Oc2ccccc2)c(O)c1`, the “TCF/Wnt firefly luciferase reporter signal” value turned out to be 1.03 ± 0.035. Consider `CC(=O)O[C@@H]1CC2C(C)(C)[C@H](O)C[C@H](O)[C@@]2(C)C2CC[C@]3(C)C(=CC(=O)O[C@@H]3c3ccoc3)[C@]21C` (stereo not given in full), for which the “TCF/Wnt firefly luciferase reporter signal” value was 0.948 ± 0.088. For the molecule `COc1cccc2c1CCC1=CC(=O)CC[C@@]12C`, the “TCF/Wnt firefly luciferase reporter signal” value stood at 0.967 ± 0.1.

As for `C[C@@H]1O[C@H]2O[C@@H]3[C@@H](C)OC(c4ccc5c(c4O)C(=O)c4ccc(C[C@@](C)(O)CC(=O)O)c(O)c4C5=O)C[C@H]3O[C@H]2CC1=O` (stereo not given in full) [Fridamycin D], the “TCF/Wnt firefly luciferase reporter signal” value turned out to be 1.08 ± 0.021.

Take `COc1ccc2c(c1)OCC(Cc1ccc(OC)c(O)c1)C2=O` (stereo not given): the “TCF/Wnt firefly luciferase reporter signal” value was 0.883 ± 0.047.

For the origin of these results see the supplement of paper PMC6522484.
